# Columns and labels:
# Experiment in all cases: DAPPL (digital affinity profiling via proximity ligation, sequencing); 10 mM Tris-HCl pH 7.5, 50 mM NaCl, 1 mM DTT, 4% glycerol, room temperature, 30 min; GST-TFs on glutathione beads, 16-mer random dsDNA library, 0.1% formaldehyde crosslink after washing; high values mean tight binding
# FLI1 = target: T1, FLI1 (Homo sapiens, UniProt Q01543 1-452); settings: protein: recombinant; tags: N-terminal GST; dsDNA, one strand shown
# T1 sequence: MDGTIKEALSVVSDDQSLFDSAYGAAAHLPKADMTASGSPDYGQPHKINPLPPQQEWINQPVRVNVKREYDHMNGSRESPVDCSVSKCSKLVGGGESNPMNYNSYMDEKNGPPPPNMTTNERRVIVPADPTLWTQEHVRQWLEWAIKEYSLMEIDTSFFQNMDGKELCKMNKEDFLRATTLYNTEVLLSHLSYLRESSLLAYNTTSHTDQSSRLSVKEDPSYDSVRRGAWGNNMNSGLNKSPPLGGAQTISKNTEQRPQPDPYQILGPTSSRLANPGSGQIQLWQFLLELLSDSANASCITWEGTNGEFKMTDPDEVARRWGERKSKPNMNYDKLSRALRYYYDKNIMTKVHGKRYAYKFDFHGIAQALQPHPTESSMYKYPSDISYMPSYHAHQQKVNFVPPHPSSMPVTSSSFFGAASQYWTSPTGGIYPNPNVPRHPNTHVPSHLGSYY
# Procedure, shortened: (§1)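 Human transcription factors carrying a GST fusion were produced in yeast, bound to glutathione beads, tagged with DNA barcodes and pooled together with a tag-only sample. Each pool was held with 200 nmole of a random double-stranded 16-mer DNA library in Tris/NaCl/DTT/glycerol buffer for 30 min at room temperature, then washed, crosslinked in 0.1% formaldehyde, proximity-ligated with BsaI/T4 ligase (1 h, 37 °C), PCR-amplified and sequenced on an Illumina NextSeq500. Binding signal is the read frequency of each hexamer for a given factor divided by its frequency in the tag-only sample.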
# ELK1 = target: T2, ELK1 (Homo sapiens, UniProt P19419 1-428); settings: protein: recombinant; tags: N-terminal GST; dsDNA, one strand shown
# T2 sequence: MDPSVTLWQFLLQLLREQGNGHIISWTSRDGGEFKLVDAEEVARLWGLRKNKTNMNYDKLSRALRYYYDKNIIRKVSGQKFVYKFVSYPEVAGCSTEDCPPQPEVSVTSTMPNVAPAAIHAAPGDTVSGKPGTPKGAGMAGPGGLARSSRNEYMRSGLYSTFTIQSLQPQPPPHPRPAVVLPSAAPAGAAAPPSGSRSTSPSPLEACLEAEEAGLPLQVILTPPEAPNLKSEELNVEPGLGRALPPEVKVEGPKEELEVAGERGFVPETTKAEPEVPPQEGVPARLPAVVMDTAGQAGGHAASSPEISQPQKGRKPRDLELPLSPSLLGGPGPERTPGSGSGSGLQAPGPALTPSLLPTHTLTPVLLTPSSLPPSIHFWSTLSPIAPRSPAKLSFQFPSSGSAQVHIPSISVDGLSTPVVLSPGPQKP
# Procedure, shortened: as §1
# GABPA = target: T3, GABPA (Homo sapiens, UniProt Q06546 1-454); settings: protein: recombinant; tags: N-terminal GST; dsDNA, one strand shown
# T3 sequence: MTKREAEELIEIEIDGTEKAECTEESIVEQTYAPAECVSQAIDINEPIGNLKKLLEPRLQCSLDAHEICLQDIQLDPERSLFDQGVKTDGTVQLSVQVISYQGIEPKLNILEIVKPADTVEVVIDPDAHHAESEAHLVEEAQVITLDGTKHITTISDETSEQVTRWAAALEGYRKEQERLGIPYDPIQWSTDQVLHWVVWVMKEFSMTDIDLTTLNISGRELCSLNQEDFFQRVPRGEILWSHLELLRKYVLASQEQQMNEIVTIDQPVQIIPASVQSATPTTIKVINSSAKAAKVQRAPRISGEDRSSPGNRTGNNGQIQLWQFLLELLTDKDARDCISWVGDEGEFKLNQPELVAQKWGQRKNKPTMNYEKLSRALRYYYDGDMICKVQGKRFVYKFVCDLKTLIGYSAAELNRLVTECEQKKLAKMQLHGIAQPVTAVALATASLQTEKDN
# Procedure, shortened: as §1
# ERG = target: T4, ERG (Homo sapiens, UniProt P11308 1-479); settings: protein: recombinant; tags: N-terminal GST; dsDNA, one strand shown
# T4 sequence: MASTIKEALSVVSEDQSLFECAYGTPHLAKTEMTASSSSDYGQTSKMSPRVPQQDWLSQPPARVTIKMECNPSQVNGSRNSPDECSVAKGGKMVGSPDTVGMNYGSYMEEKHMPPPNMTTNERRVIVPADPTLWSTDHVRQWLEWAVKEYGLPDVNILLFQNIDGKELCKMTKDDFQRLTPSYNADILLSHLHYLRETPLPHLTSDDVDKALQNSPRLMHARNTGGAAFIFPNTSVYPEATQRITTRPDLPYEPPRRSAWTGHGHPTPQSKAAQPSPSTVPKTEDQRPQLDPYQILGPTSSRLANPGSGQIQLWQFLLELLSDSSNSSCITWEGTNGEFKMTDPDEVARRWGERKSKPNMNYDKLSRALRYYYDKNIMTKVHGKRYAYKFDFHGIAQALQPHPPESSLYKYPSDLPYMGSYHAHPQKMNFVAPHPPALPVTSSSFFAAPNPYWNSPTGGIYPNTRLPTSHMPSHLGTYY
# Procedure, shortened: as §1
# ELF1 = ELF1 (Homo sapiens, UniProt P32519 1-619); settings: protein: recombinant; tags: N-terminal GST; dsDNA, one strand shown
# Procedure, shortened: as §1
# EHF = target: T5, EHF (Homo sapiens, UniProt Q9NZC4 1-300); settings: protein: recombinant; tags: N-terminal GST; dsDNA, one strand shown
# T5 sequence: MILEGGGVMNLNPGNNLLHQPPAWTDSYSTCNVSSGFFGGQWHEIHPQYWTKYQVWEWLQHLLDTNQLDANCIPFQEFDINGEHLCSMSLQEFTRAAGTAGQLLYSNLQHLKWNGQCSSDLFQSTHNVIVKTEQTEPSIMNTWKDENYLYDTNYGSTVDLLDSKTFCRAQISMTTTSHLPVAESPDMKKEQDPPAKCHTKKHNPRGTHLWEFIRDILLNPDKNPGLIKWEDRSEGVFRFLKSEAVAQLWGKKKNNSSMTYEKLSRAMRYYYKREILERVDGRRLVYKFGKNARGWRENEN
# Procedure, shortened: as §1
# SPI1 = SPI1 (Homo sapiens, UniProt P17947 1-270); settings: protein: recombinant; tags: N-terminal GST; dsDNA, one strand shown
# Procedure, shortened: as §1
# SPIB = SPIB (Homo sapiens, UniProt Q01892 1-262); settings: protein: recombinant; tags: N-terminal GST; dsDNA, one strand shown
# Procedure, shortened: as §1
# ELK3 = target: T6, ELK3 (Homo sapiens, UniProt P41970 1-407); settings: protein: recombinant; tags: N-terminal GST; dsDNA, one strand shown
# T6 sequence: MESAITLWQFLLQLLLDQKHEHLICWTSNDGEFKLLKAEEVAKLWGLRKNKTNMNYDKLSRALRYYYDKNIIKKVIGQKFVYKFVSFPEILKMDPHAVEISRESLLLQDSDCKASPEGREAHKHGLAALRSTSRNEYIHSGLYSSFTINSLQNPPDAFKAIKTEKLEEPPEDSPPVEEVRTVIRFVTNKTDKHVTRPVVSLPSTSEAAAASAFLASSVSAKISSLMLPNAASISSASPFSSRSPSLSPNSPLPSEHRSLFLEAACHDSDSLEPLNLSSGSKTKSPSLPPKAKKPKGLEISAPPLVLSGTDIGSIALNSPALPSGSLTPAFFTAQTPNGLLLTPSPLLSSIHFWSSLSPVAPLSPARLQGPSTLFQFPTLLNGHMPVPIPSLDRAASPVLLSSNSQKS
# Procedure, shortened: as §1
# FEV = target: T7, FEV (Homo sapiens, UniProt Q99581 1-238); settings: protein: recombinant; tags: N-terminal GST; dsDNA, one strand shown
# T7 sequence: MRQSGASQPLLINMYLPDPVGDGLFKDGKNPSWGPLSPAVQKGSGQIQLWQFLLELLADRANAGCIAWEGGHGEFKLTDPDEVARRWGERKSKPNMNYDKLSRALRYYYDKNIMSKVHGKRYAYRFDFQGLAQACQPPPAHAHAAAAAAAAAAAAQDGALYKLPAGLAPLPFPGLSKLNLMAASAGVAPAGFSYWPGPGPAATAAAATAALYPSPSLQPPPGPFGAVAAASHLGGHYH
# Procedure, shortened: as §1
# ETV5 = ETV5 (Homo sapiens, UniProt P41161 1-510); settings: protein: recombinant; tags: N-terminal GST; dsDNA, one strand shown
# Procedure, shortened: as §1
# HSF1 = HSF1 (Homo sapiens, UniProt Q00613 1-529); settings: protein: recombinant; tags: N-terminal GST; chain copies: 3; dsDNA, one strand shown
# Procedure, shortened: as §1
# SPIC = target: T8, SPIC (Homo sapiens, UniProt Q8N5J4 1-248); settings: protein: recombinant; tags: N-terminal GST; dsDNA, one strand shown
# T8 sequence: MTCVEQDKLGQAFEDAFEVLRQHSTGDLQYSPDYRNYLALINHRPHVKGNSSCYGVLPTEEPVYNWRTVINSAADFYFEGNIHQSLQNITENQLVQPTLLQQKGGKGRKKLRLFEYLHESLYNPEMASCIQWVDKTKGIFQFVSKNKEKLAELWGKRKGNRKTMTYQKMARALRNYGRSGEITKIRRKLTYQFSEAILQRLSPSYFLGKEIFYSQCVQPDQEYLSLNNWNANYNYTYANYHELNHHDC
# Procedure, shortened: as §1
# ELF4 = ELF4 (Homo sapiens, UniProt Q99607 1-663); settings: protein: recombinant; tags: N-terminal GST; dsDNA, one strand shown
# Procedure, shortened: as §1
# ELK4 = target: T9, ELK4 (Homo sapiens, UniProt P28324-2 1-405); settings: protein: recombinant; tags: N-terminal GST; dsDNA, one strand shown
# T9 sequence: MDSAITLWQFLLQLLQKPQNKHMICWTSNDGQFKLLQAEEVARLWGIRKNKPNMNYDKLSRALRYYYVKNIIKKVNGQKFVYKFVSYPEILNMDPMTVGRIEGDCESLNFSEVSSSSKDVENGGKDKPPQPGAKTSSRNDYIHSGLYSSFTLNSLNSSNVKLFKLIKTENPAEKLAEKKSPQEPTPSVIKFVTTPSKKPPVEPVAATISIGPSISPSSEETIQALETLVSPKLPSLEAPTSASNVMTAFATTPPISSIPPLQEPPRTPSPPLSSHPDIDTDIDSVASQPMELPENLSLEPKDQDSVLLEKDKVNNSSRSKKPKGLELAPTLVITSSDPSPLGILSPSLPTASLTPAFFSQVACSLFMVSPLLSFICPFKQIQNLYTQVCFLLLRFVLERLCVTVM
# Procedure, shortened: as §1
# ETV2 = target: T10, ETV2 (Homo sapiens, UniProt O00321 1-342); settings: protein: recombinant; tags: N-terminal GST; dsDNA, one strand shown
# T10 sequence: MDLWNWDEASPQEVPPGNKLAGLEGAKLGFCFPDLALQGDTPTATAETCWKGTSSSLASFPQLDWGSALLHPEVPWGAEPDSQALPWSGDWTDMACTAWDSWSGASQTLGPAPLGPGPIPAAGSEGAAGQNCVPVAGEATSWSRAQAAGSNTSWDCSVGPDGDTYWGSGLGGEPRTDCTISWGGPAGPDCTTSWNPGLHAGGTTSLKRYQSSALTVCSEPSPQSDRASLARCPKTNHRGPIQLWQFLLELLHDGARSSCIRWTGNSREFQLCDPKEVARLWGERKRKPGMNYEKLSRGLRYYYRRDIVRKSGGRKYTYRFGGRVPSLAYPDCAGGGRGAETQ
# Procedure, shortened: as §1
# ELF3 = target: T11, ELF3 (Homo sapiens, UniProt P78545 1-371); settings: protein: recombinant; tags: N-terminal GST; dsDNA, one strand shown
# T11 sequence: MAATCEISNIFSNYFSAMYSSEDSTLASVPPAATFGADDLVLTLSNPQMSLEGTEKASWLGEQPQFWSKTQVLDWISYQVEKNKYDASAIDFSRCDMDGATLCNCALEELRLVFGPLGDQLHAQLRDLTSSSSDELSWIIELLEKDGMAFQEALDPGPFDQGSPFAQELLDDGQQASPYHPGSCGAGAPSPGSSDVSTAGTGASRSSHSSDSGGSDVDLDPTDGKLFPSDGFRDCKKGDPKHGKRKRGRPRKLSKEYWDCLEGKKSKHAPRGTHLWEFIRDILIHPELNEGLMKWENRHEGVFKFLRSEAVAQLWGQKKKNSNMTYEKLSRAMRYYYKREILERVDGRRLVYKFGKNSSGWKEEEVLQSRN
# Procedure, shortened: as §1
# CRX = CRX (Homo sapiens, UniProt O43186 1-299); settings: protein: recombinant; tags: N-terminal GST; dsDNA, one strand shown
# Procedure, shortened: as §1
# ETV1 = ETV1 (Homo sapiens, UniProt P50549 1-477); settings: protein: recombinant; tags: N-terminal GST; dsDNA, one strand shown
# Procedure, shortened: as §1
# Sequence of ELF1 (P32519 whole entry): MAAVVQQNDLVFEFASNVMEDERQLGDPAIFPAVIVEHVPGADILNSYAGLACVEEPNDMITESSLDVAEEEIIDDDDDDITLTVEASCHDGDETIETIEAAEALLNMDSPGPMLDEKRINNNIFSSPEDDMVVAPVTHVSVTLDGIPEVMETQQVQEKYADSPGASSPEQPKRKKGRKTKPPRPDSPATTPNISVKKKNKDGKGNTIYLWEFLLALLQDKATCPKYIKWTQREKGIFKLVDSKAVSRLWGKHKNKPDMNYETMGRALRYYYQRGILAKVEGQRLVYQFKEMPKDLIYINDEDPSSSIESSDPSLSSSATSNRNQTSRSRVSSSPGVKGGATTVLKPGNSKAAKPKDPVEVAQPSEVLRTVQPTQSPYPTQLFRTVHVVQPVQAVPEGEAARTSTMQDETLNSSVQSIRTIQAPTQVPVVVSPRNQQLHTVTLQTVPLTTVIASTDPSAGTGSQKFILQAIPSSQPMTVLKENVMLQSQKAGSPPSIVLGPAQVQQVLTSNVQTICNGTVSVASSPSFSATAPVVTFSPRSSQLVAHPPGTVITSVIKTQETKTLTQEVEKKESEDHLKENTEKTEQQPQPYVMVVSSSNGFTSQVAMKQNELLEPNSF
# Sequence of HSF1 (Q00613 whole entry): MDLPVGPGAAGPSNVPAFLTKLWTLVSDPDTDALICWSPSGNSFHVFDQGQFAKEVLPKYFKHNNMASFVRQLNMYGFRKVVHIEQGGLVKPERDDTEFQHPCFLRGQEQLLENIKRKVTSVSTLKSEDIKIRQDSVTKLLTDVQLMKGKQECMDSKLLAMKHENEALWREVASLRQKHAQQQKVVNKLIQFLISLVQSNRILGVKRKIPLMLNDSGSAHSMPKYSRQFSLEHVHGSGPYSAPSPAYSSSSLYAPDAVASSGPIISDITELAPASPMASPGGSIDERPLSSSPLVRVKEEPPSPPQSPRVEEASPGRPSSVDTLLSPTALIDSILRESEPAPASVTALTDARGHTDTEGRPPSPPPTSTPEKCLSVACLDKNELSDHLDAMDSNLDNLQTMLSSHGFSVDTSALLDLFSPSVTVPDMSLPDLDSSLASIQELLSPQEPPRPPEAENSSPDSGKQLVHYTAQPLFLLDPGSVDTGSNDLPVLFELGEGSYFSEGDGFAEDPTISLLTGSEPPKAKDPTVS
# Sequence of ELF4 (Q99607 whole entry): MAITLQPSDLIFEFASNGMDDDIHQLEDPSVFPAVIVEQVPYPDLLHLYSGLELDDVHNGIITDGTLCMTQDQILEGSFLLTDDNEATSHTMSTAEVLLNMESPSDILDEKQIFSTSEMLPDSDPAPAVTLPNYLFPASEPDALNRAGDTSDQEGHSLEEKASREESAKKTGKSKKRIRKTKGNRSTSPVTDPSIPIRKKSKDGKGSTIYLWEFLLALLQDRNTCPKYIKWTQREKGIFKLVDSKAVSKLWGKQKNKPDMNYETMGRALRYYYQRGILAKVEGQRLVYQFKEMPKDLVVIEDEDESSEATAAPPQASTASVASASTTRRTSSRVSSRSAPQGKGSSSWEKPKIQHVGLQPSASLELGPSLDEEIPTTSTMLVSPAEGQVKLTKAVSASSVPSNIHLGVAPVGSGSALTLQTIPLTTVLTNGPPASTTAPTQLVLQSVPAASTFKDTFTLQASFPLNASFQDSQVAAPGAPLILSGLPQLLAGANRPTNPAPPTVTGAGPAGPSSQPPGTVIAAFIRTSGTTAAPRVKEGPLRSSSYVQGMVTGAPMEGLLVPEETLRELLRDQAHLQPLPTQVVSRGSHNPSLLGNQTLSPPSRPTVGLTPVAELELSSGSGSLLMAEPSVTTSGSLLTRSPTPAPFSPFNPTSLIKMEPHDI
# Sequence of SPIB (Q01892 whole entry): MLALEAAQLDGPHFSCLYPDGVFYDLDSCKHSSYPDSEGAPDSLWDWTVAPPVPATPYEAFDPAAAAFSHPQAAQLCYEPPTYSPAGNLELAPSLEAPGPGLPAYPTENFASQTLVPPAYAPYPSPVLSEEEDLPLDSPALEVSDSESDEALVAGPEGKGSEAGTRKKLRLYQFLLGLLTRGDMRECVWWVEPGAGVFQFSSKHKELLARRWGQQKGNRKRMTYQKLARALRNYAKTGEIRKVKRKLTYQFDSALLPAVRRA
# Sequence of ETV5 (P41161 whole entry): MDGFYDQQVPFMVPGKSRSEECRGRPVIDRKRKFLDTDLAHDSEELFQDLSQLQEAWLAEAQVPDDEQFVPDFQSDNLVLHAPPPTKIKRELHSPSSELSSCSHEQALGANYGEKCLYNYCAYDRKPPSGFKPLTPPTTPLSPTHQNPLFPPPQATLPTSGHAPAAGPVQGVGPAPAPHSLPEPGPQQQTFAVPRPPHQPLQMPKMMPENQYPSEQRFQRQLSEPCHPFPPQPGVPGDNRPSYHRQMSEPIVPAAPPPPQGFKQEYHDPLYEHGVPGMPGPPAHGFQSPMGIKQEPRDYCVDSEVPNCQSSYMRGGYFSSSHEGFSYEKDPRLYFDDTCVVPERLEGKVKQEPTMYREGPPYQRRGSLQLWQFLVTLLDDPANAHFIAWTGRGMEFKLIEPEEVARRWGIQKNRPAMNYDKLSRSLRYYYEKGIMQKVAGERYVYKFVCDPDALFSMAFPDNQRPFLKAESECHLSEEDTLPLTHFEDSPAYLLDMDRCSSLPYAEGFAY
# Sequence of ETV1 (P50549 whole entry): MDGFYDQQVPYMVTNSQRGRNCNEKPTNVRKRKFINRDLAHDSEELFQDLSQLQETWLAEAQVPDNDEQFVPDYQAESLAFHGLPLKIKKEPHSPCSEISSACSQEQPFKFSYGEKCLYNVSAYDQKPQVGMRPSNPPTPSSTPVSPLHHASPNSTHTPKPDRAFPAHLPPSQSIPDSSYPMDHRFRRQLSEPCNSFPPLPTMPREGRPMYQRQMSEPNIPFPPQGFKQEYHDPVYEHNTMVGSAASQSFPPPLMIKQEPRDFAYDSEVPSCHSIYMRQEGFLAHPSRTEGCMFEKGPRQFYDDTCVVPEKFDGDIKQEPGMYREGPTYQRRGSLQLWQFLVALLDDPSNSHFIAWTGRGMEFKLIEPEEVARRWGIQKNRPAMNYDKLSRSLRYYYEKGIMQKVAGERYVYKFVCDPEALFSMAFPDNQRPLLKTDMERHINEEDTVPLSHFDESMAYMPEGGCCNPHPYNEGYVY
# Sequence of CRX (O43186 whole entry): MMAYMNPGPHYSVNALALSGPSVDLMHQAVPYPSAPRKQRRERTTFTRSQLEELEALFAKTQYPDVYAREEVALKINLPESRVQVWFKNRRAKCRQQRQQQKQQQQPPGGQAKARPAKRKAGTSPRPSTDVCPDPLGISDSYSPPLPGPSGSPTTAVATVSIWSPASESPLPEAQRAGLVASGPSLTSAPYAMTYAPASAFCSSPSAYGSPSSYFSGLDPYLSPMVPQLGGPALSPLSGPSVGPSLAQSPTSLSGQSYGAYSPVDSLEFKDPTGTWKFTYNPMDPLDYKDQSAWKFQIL
sequence,measurement,setting,value
TCCATC,binding signal,FLI1,"1.28 fold enrichment (6-mer frequency, TF over GST control)"
same,binding signal,ELK1,"1.28 fold enrichment (6-mer frequency, TF over GST control)"
same,binding signal,GABPA,"1.15 fold enrichment (6-mer frequency, TF over GST control)"
same,binding signal,ERG,"1.17 fold enrichment (6-mer frequency, TF over GST control)"
same,binding signal,ELF1,"1.29 fold enrichment (6-mer frequency, TF over GST control)"
same,binding signal,EHF,"1.2 fold enrichment (6-mer frequency, TF over GST control)"
same,binding signal,SPI1,"1.19 fold enrichment (6-mer frequency, TF over GST control)"
same,binding signal,SPIB,"1.16 fold enrichment (6-mer frequency, TF over GST control)"
same,binding signal,ELK3,"1.28 fold enrichment (6-mer frequency, TF over GST control)"
same,binding signal,FEV,"1.21 fold enrichment (6-mer frequency, TF over GST control)"
same,binding signal,ETV5,"1.22 fold enrichment (6-mer frequency, TF over GST control)"
same,binding signal,HSF1,"1.16 fold enrichment (6-mer frequency, TF over GST control)"
same,binding signal,SPIC,"1.06 fold enrichment (6-mer frequency, TF over GST control)"
same,binding signal,ELF4,"1.13 fold enrichment (6-mer frequency, TF over GST control)"
same,binding signal,ELK4,"1.26 fold enrichment (6-mer frequency, TF over GST control)"
same,binding signal,ETV2,"1.32 fold enrichment (6-mer frequency, TF over GST control)"
same,binding signal,ELF3,"1.11 fold enrichment (6-mer frequency, TF over GST control)"
same,binding signal,CRX,"1.15 fold enrichment (6-mer frequency, TF over GST control)"
same,binding signal,ETV1,"1.17 fold enrichment (6-mer frequency, TF over GST control)"

# Reference: article PMC7862700, “An all-to-all approach to the identification of sequence-specific readers for epigenetic DNA modifications on cytosine”
